The record followed here is PubChem BioAssay.

Values joined by “and” are separate entries in the source; they are usually repeats but may differ in a detail not shown here. Equal entries are not always repeated. Active and inactive are the calls of the source.

Test [1] deals with Plasmodium falciparum Sir2 (PF13_0152, Sir2A). The test can be described thus: Plasmodium falciparum Sir2A binding compounds – biochemical, small-molecule microarray, 635 nm fluorescence, primary screen (AID 1098).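 Also: score merges spot fluorescence intensity with its signal-to-noise ratio.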 As to conditions: fluorescence 635 nm, higher = more signal.
Test [2] can be described thus: probe aDKK1 binding to arrayed compounds – biochemical, biotinylated probe, 635/667 nm fluorescence, primary screen (AID 1099).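 Also: score merges 667nm spot fluorescence with signal to noise across triplicate slides.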 As to conditions: small-molecule microarray, higher = more signal.
Test [3] in a line: probe aCHRDL2 binding to arrayed compounds – biochemical, biotinylated probe, 635/667 nm fluorescence, primary screen (AID 1100). As to conditions: small-molecule microarray, higher = more signal.
The nature of test [4]: change in splice reporter luminescence, either direction, cell-based, HEK293, spliceosome inhibition project, primary screen (AID 1101).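 Also: HEK293 cells carrying a splicing-competent luciferase reporter gene; test concentration not given here.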 As to conditions: HEK293 splicing luciferase reporter, 24 h, higher = more signal, called active from +8 up or from −8 down. On the technique in general: Reporter assays use an easily measured gene product as a stand-in for the process of interest.

For test [5], the target named is Fibroblast growth factor 10 (Homo sapiens) (UniProt O15520). Briefly: compounds binding fibroblast growth factor 10 – biochemical, small-molecule microarray, 635 nm fluorescence, primary screen (AID 1102). The note with it: FGF10 binding, fluorescence 635 nm, higher = more signal.
Sequence of Fibroblast growth factor 10 (Homo sapiens) (O15520 whole entry, looked up): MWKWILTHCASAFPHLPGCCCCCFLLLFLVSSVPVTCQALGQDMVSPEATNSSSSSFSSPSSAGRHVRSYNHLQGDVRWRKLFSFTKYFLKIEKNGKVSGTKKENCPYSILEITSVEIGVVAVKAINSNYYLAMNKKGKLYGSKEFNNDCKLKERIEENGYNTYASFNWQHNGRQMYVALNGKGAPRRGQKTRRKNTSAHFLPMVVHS
The test system of test [6] is glycogen synthase kinase-3 (GSK3A per assay name; protocol says GSK3B). The test can be described thus: compounds binding glycogen synthase kinase-3 – biochemical, small-molecule microarray, 635 nm fluorescence, GSK3A, primary screen (AID 1103). Also: the record names both GSK3A and GSK3B. As to conditions: fluorescence 635 nm, higher = more signal.
For test [7], the target named is Epidermal growth factor receptor (Homo sapiens) (UniProt P00533). The test can be described thus: compounds binding epidermal growth factor receptor – biochemical, small-molecule microarray, 635 nm fluorescence, primary screen (AID 1104).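 Also: score merges 667 nm emission intensity with spot signal to noise over triplicate slides.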 The note with it: EGFR binding, higher = more signal.
Sequence of Epidermal growth factor receptor (Homo sapiens) (P00533 whole entry, looked up): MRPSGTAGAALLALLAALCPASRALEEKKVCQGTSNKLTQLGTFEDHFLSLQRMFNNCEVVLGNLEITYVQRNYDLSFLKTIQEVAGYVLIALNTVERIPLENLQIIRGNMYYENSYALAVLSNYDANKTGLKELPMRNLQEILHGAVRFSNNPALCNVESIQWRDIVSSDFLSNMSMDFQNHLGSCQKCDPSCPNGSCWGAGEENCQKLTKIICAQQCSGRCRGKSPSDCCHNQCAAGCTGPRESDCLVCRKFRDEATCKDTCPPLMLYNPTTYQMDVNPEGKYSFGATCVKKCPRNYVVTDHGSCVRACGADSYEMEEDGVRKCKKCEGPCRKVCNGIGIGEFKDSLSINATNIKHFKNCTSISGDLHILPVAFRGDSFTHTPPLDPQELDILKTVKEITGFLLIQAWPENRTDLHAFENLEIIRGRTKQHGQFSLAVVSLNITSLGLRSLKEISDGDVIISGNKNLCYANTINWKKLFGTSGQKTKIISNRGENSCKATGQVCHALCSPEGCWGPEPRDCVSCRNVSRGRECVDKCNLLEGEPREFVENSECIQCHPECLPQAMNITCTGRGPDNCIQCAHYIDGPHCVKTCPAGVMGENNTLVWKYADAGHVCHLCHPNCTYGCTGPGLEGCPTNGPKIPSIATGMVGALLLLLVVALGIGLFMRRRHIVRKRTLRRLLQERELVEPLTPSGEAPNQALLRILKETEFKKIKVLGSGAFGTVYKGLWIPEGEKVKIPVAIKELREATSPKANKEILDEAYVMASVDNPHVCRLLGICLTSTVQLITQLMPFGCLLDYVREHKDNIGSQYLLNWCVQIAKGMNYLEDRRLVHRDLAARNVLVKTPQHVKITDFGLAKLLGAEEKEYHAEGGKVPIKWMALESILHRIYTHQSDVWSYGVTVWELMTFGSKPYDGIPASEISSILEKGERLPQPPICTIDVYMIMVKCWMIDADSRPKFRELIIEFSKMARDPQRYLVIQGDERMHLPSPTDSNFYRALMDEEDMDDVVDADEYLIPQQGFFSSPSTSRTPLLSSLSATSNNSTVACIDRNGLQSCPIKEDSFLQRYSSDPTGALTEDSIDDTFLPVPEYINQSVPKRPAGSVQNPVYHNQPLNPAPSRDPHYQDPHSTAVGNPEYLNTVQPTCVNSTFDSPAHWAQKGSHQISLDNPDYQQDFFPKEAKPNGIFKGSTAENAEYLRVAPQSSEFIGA
The target of test [8] is Follistatin-related protein 3 (Homo sapiens) (UniProt O95633). Briefly: compounds binding follistatin-related protein 3 – biochemical, small-molecule microarray, 635 nm fluorescence, primary screen (AID 1105).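 Also: score merges emission near 667 nm and signal to noise per printed spot across three slides.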 The note with it: FSTL3 binding, higher = more signal.
Sequence of Follistatin-related protein 3 (Homo sapiens) (O95633 whole entry, looked up): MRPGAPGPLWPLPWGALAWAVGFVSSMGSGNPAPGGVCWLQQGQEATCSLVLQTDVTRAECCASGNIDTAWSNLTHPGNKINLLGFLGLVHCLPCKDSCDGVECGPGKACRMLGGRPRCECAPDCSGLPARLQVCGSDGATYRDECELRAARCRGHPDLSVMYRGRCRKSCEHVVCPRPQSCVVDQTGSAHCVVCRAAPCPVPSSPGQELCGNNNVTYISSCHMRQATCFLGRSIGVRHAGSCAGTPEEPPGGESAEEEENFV
Test [9] deals with Dickkopf-related protein 1 (Homo sapiens) (UniProt O94907). Briefly: small molecules binding DKK1 protein – biochemical, small-molecule microarray, 635 nm fluorescence scan, primary screen (AID 1106).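 Also: score merges emission near 667 nm with signal to noise over three replicate slides.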 The note with it: higher = more signal.
Sequence of Dickkopf-related protein 1 (Homo sapiens) (O94907 whole entry, looked up): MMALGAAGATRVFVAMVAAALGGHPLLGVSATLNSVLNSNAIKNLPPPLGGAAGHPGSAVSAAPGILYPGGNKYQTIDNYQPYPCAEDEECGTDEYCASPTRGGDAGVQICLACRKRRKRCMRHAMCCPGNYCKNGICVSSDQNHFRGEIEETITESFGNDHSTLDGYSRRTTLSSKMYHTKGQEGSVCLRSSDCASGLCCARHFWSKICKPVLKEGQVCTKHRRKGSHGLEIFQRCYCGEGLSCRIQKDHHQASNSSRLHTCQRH
Test [10] has as its system Inhibin beta A chain (activin A). Briefly: small molecules binding activin A – biochemical, small-molecule microarray, 635 nm fluorescence scan, primary screen (AID 1107).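 Also: mouse activin A protein probed at 4.33 µg/mL on printed slides; score merges bound-protein fluorescence near 667 nm with spot signal-to-noise.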 The note with it: INHBA, higher = more signal.
For test [11], the system named is Human papillomavirus type 1a protein E7 (residues 44-93). The test can be described thus: small molecules binding HPV E7 44-93 – biochemical, small-molecule microarray, residues 44-93, 635 nm fluorescence, primary screen (AID 1108).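 Also: E7 fragment applied at 1 µg/mL in TBST for 1 h at 4 C; score combines spot fluorescence with its signal to noise ratio.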 As to conditions: fluorescence 635 nm, higher = more signal.
Test [12] is described as follows: hepatitis C replication reporter changes, two-sided – Huh7 cells, luciferase reporter, HCV replication inhibitor project, primary screen (AID 1109).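 Also: huh7 hepatoma cells harbouring a luciferase neomycin HCV replicon reporter; luciferase luminescence as measure of HCV replicon replication; test concentration not given here.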 As to conditions: Huh7 HCV replicon luciferase reporter, 48 h; higher = more signal.
The target in test [13] is Left-right determination factor 2 (Homo sapiens) (UniProt O00292). Briefly: small molecules binding LEFTY2 protein – biochemical, small-molecule microarray, 635 nm fluorescence scan, primary screen (AID 1110). As to conditions: higher = more signal.
Sequence of Left-right determination factor 2 (Homo sapiens) (O00292 whole entry, looked up): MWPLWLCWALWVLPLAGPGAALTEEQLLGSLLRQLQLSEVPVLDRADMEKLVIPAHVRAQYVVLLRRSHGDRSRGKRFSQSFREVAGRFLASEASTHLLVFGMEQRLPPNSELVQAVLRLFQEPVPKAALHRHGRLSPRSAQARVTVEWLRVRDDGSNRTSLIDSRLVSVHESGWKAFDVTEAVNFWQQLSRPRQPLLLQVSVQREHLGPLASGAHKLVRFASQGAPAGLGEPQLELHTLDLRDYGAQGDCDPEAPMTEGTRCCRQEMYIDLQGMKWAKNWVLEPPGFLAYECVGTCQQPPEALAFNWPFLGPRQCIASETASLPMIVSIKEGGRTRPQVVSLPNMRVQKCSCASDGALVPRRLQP
Test [14] addresses Calmodulin-1 (Homo sapiens) (UniProt P0DP23). Briefly: small molecules binding calmodulin-1 with EGTA – biochemical, small-molecule microarray, Cy5-labelled CALM1, profiling panel (AID 1111).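 Also: labelled calmodulin applied in Tris saline Tween buffer holding calcium plus EGTA and DTT.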 The note with it: Cy5-CALM1 binding fluorescence, higher = more signal.
The target is the same in test [15]. Briefly: small molecules binding Ca-loaded calmodulin-1 – biochemical, small-molecule microarray, Cy5-labelled CALM1, plus calcium, artefact control for SMM control-protein annotation, profiling panel (AID 1112).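 Also: score merges spot fluorescence with signal to noise from triplicate slides.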 The note with it: Cy5-CALM1 binding fluorescence, higher = more signal.
Test [16] can be described thus: probe aWnt5a binding to arrayed compounds – biochemical, biotinylated probe, 635/667 nm fluorescence, primary screen (AID 1113).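 Also: score merges 667 nm fluorescence intensity with signal-to-noise per printed feature.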 As to conditions: small-molecule microarray, higher = more signal.
The nature of test [17]: probe aShh binding to arrayed compounds – biochemical, biotinylated probe, 635/667 nm fluorescence, primary screen (AID 1114).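 Also: probe is biotin-labelled aShh protein from a stem cell growth factor screen; measures binding of labelled protein to compounds printed on the slide; score merges feature fluorescence at 667 nm with signal-to-noise.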 The note with it: small-molecule microarray, higher = more signal.
Test [18] in a line: probe aNog binding to arrayed compounds – biochemical, biotinylated probe, 635/667 nm fluorescence, primary screen (AID 1115).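 Also: probe is biotinylated aNog protein used at 0.15 µg/mL for 1 h at 4 C; z-score combines 667 nm fluorescence of each spot with its signal to noise.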 As to conditions: small-molecule microarray, higher = more signal.
The target in test [19] is Torsin-1A-interacting protein 1 (Homo sapiens) (UniProt Q5JTV8). The test can be described thus: compound microarray binding of lysate hLAP1 – cell lysate, small-molecule microarray, COS7 lysate, 635/667 nm fluorescence, primary screen (AID 1116). As to conditions: 635 nm fluorescence, higher = more signal.
Sequence of Torsin-1A-interacting protein 1 (Homo sapiens) (Q5JTV8 whole entry, looked up): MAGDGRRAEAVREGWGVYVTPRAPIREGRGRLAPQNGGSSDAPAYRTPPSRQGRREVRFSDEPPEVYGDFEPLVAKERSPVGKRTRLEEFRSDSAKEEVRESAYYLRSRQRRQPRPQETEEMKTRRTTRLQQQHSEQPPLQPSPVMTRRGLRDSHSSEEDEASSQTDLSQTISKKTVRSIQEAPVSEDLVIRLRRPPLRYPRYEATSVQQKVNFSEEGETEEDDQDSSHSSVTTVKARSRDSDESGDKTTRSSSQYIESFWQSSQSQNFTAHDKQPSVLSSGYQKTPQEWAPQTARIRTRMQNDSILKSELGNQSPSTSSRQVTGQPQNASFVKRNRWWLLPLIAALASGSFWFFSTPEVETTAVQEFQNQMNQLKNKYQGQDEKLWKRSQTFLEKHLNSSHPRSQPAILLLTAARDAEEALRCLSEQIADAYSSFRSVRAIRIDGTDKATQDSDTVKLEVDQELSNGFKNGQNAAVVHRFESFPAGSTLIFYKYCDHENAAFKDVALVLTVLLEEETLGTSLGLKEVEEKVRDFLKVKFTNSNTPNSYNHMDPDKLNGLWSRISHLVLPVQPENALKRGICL
Test [20] concerns the target Alpha-bungarotoxin (Bungarus multicinctus) (UniProt P60615). Briefly: compounds binding labelled alpha-BTX control protein – biochemical, small-molecule microarray, Alexa647 label, 635/667 nm fluorescence, artefact control for SMM control protein annotation, profiling panel (AID 1117). The note with it: alpha-BTX-A647 binding fluorescence, higher = more signal.

Sequence of Alpha-bungarotoxin (Bungarus multicinctus) (P60615 whole entry, looked up): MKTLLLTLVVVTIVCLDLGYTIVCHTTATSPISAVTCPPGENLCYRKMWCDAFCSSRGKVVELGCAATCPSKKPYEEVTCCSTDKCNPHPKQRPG

Regarding `CCCNC(=O)OC[C@H]1O[C@H](CCON=C(C)CCN2CCc3nc(-c4ccccc4)c(-c4ccccc4)cc3C2)C=C[C@@H]1Oc1ccc(OC)cc1`, the composite z-score was 0.274 in test [1]; -0.128 in test [2]; -0.155 in [3]; 0.0705 in test [5]; -0.0859 in test [6]; 0.0142 in test [7]. The composite z-score in test [8] is 0.254; in [9], 0.431; in test [10], 0.67; in test [11] it was 0.518; in test [13] it was 0.135; in test [14], -0.0233. Moreover, the composite z-score in [15] was -0.0536; in test [16] it was -0.0535; in test [17], -0.0299; in test [18], -0.321; in test [19], 0.32; in [20] it was 0.316. Also, the z-score in [4] was -0.0345 (inactive); in [12], -3.28.

Regarding `C[C@@H]1CC[C@@H](C(=O)O)N[C@H]1c1ccc(-c2ccco2)cc1`, the composite z-score in [1] is 1.04; in test [2] it was -0.187; in [3], -0.826; in test [5], 0.614; in test [6], 0.722; in test [7], 0.946. Also, the composite z-score is 1.44 in [8]; 0.951 in test [9]; 0.805 in test [10]; -1.68 in test [11]; 0.88 in test [13]; -0.547 in [14]. Also, the composite z-score in test [15] is -1.3; in test [16], -0.096; in [17], -0.299; in test [18], 0.0023; in [19], 0.195; in test [20], 0.0848. Besides, the z-score was 0.0295 (inactive) in [4] and -0.305 in [12].

As for `C=CCN(Cc1ccccc1)C(=O)C(c1cccs1)N(C(=O)/C=C\C(=O)O)c1c(Cl)cccc1CO` (stereo not given), the composite z-score was -1.01 and -1.02 in [1]; -0.833 and 0.0042 in test [2]; 0.898 and 0.996 in test [3]; -1.96 and -1.73 in [5]; -1.09 and -1.76 in test [6]; -1.63 and -1.36 in [7]. For the same compound, the composite z-score in test [8] was -1.27 and -2.07; in test [9], -2.01 and -2.62; in test [10], -3.32 and -2.86; in [11], -1.63 and -2.43; in [13], -0.682 and -3.86; in [14], -0.374 and -0.222. In addition, the composite z-score in test [15] is 0.58 and 0.911; in test [16] it was -0.12 and -0.298; in [17] it was -0.212 and -0.366; in [18], -0.153 and 0.103; in test [19] it was -1.51 and -0.936; in test [20], -0.974 and -2.03. The z-score in [4] is 0.395 (inactive) and -0.0385 (inactive); in test [12], -0.68 and -0.803.

For `C=CCN(CCCCC)C(=O)C1N(CCOCCO)C(=O)C2C(C(=O)O)C3C=CC21O3` (stereo not given), the composite z-score in [1] is 0.128 and 1.72; in test [2], -0.344 and -0.208; in test [3], 0.77 and 0.925; in test [5], -1.48 and -1.61; in test [6], -1.97 and -0.615; in test [7], -1.74 and -1.79. For the same compound, the composite z-score in [8] is -1.54 and -1.58; in test [9], -2.58 and -3.23; in test [10] it was -1.97 and -1.95; in test [11], -1.53 and -0.495; in [13] it was -2.78 and -1.83; in [14], -0.368 and -0.355. The composite z-score in test [15] is 1.01 and 1.07; in test [16], -0.276 and -0.328; in test [17], 0.0048 and -0.124; in test [18], -0.149 and -0.201; in test [19], -1.04 and 1.94; in test [20], -1.16 and -3.11. Moreover, the z-score in test [4] was 0.8 (inactive) and 1.24 (inactive); in test [12], -0.586 and 0.715.

As to `CCOC(=O)C[C@H]1[C@H](OC(=O)c2ccccc2-c2ccccc2)[C@@H](NC(=O)Cc2ccc(OC)cc2)c2cc(OCCCO)ccc2N1C(=O)Cc1ccc(OC)cc1`, the composite z-score is 0.463 and -0.568 in [1]; 0.659 and -0.038 in [2]; 0.675 and 0.58 in [3]; 0.57 and -0.0746 in test [5]; 0.348 and -0.607 in [6]; -0.111 and -0.847 in test [7]. Besides, the composite z-score is 0.223 and -0.624 in test [8]; -0.215 and -0.331 in test [9]; 0.29 and 0.764 in test [10]; 0.361 and -0.687 in test [11]; 0.422 and -0.519 in test [13]; 1.11 and -0.163 in test [14]. The composite z-score in [15] is 0.971 and -0.309; in test [16], -0.0346 and -0.0107; in [17] it was 0.412 and -0.0977; in test [18], 0.811 and 0.467; in test [19], 0.477 and 0.415; in [20], 0.873 and 0.224. Besides, the z-score in test [4] was -1.05 (inactive) and -0.311 (inactive); in test [12], -0.912 and -0.962.

As to `C=CCN(C(=O)C1N(CCCCCCO)C(=O)C2C(C(=O)O)C3C=CC21O3)C(C)(C)C` (stereo not given), the composite z-score in [1] is 2.09 and 0.74; in test [2], -0.164 and -0.432; in [3] it was 0.991 and 1.09; in test [5], -2.17 and -2.31; in test [6] it was -1.18 and -1.05; in [7], -2.13 and -1.6. In addition, the composite z-score in test [8] was -2.45 and -1.52; in test [9] it was -3.24 and -3.14; in test [10] it was -3.68 and -2.77; in [11], -1.46 and -0.783; in test [13], -3.98 and -3.63; in [14], -0.332 and -0.397. The composite z-score is 0.915 and 0.825 in test [15]; -0.348 and -0.364 in test [16]; -0.221 and -0.123 in [17]; -0.176 and 0.338 in test [18]; -1.85 and -0.489 in [19]; -1.42 and -1.95 in test [20]. The z-score in [4] is 0.717 (inactive) and 1.5 (inactive); in test [12], 0.31 and -0.387.
